Laboratory results: PubChem BioAssay (Tox21)
Several values for one entry are separate records, joined by “and”; a condition that tells them apart may be missing. Equal values may be shown once. Results filed as inconclusive are left out. The source holds several records for some structures; these can differ, active in one and inactive in another. Activity calls are given as the source filed them. Calls follow the shape of the dose curve; as a rule, active = well fitted cell-killing curve with a large enough effect in the repeat runs; inconclusive = weak or mixed curves; inactive = no such curve, though single readings can be large or run the other way.

Test: qHTS assay to identify small molecule antagonists of the peroxisome proliferator-activated receptor delta (PPARd) signaling pathway - cell viability counter screen (AID 743213); also: nearly all actives have a fitted effect of over 50% in size
Conditions: PPARd-bla HEK293H viability, CellTiter-Glo luminescence, 17 h; series mostly up to 62 µM; viability change, negative = cytotoxic: at the top concentration
Source text: U.S. Tox21 Program National Center for Advancing Translational Sciences [NCATS] NIH Chemical Genomics Center [NCGC] U.S. Environmental Protection Agency [EPA] National Institutes of Environmental Health Sciences [NIEHS] National Toxicology Program [NTP] U.S. Food and Drug Administration [FDA] Tox21 Assay Overview: The peroxisome proliferator-activated receptors (PPARs) are lipid-activated transcription factors of the nuclear receptor superfamily with three distinct subtypes namely PPAR alpha, PPAR delta (PPARd) and PPAR gamma. All these subtypes heterodimerizes with Retinoid X receptor (RXR) and have different physiological functions. […] To identify the compounds that inhibit PPAR-delta signaling, GeneBLAzer PPAR delta UAS-bla HEK293H cell line (Invitrogen, Carlsbad, CA, USA) containing a beta-lactamase reporter gene under the control of an Upstream Activator Sequence (UAS) was used to screen the Tox21 compound library. The cytotoxicity of the Tox21 compound library against the PPARd-bla cell line was tested in parallel by measuring the cell viability using CellTiter-Glo assay (Promega, Madison, WI) in the same wells.
Tox21 Assay Protocol Summary: PPARd-bla cells were dispensed at 3000 cells/5uL/well in 1536-well black wall/clear bottom plates using a Multidrop Combi (Thermo Fisher Scientific, Waltham, MA) dispenser. After the assay plates were incubated at 37 C and 5% CO2 for 5 h, 23 nL of compounds dissolved in DMSO, positive controls or DMSO only was transferred to the assay plate by a Pintool station (Kalypsys, San Diego, CA), followed by addition of 1ul L165041 (300 nM, final concentration in the wells). The assay plates were incubated at 37 C for 17 h, and then 1 uL of LiveBLAzerTM B/G FRET substrate was added using a Bioraptr Flying Reagent Dispenser (FRD) workstation (Beckman Coulter, Indianapolis, IN, USA). The assay plates were incubated at room temperature for 2 h and fluorescence intensity was measured by an Envision plate reader (PerkinElmer, Shelton, CT). For cell viability readout that measures cytotoxicity, 3 ul/well of CellTiter-Glo reagent was added into the assay plates using a Bioraptr FRD. After 30 min incubation at room temperature, the luminescence intensity in the plates was measured using a ViewLux plate reader (PerkinElmer).
% is scaled to controls: 0 for no effect and ±100 for the full control effect; potency is read from the fitted curve at half-maximal effect.

| Structure (SMILES) | viability change, negative = cytotoxic | Potency |
| --- | --- | --- |
| CC1NCCOC1c1ccccc1 (stereo not given) | 14.8% (inactive) |  |
| COC[C@@H](NC(C)=O)C(=O)NCc1ccccc1 | -0.426% (inactive) |  |
| CC#Cc1cc(C)nc(Nc2ccccc2)n1 | 20.5% (inactive) |  |
| CCCCCCC1CCOC1=O (stereo not given) | 1.2% (inactive) |  |
| COP(=O)(OC)O/C(C)=C/C(=O)N(C)C | 10.3% [at 80.4 µM] (inactive) |  |
| CCOC(=O)NC(C)(C)Cc1ccc(Cl)cc1 | -11.3% (inactive) |  |
| CCC(C)C(C)(COC(N)=O)COC(N)=O (stereo not given) | 2.13% (inactive) |  |
| O=C(O)CBr | 3.3% (inactive) |  |
| C=C(Cl)CCl | 6.13% (inactive) |  |
| CCCCCCCC(=O)Cl | 2.04% [at 80.4 µM] (inactive) |  |
| CC(=O)CN(CC(C)=O)N=O | -9.44% (inactive) |  |
| CCOC(=O)Nc1cccc(OC(=O)Nc2ccccc2)c1 | 15.9% (inactive) |  |
| NNC(N)=O | 15.1% [at 80.4 µM] (inactive) |  |
| ClC(Cl)(Cl)Cl | 15.6% (inactive) |  |
| Brc1c(Br)c(Br)c(Br)c(Br)c1Br | -8.99% [at 6.26 µM] (inactive) |  |
| CCN1CCCC1CNC(=O)C(O)(c1ccccc1)c1ccccc1 (stereo not given) | -2.55% (inactive) |  |
| NC(=O)OCCCc1ccccc1 | -5.15% (inactive) |  |
| N#CN=C1SCCN1Cc1ccc(Cl)nc1 | 1.34% (inactive) |  |
| CNC(=O)O/N=C(/CSC)C(C)(C)C | 5.26% (inactive) |  |
| CCCOc1nn(C(=O)NS(=O)(=O)c2ccccc2C(=O)OC)c(=O)n1C | 12.4% (inactive) |  |

| Structure (SMILES) | viability change, negative = cytotoxic | Potency |
| --- | --- | --- |
| O=C(Cl)OCc1ccccc1 | 13.5% [at 80.4 µM] (inactive) |  |
| NCCOS(=O)(=O)O | 8.77% (inactive) |  |
| Cc1ccc(-c2nc3ccc(C)cn3c2CC(=O)N(C)C)cc1 | 19.8% (inactive) |  |
| CCNP(=S)(OC)O/C(C)=C/C(=O)OC(C)C (stereo not given) | -2.6% (inactive) |  |
| CCN(CCO)CCn1c(Cc2ccccc2)nc2c1c(=O)n(C)c(=O)n2C | -11.6% (inactive) |  |
| NC(=O)CS(=O)C(c1ccccc1)c1ccccc1 (stereo not given) | 19.8% (inactive) |  |
| CCC(C(N)=O)N1CCCC1=O (stereo not given) | 4.13% (inactive) |  |
| CC(C)NCC(O)c1ccc([N+](=O)[O-])cc1 (stereo not given) | 3% (inactive) |  |
| COC(=O)c1ccc(CBr)cc1 | 4.71% [at 80.4 µM] (inactive) |  |
| CCOC1Oc2ccc(OS(C)(=O)=O)cc2C1(C)C (stereo not given) | 29.6% (inactive) |  |
| ClCOCCl | 0.884% [at 80.4 µM] (inactive) |  |
| CCCOC(=O)c1cncn1C(C)c1ccccc1 (stereo not given) | 2.63% (inactive) |  |
| C1CN2CCC1CC2 | 4.43% (inactive) |  |
| C/C=C/CC#N | 7.68% [at 80.4 µM] (inactive) |  |
| C[C@H]1CCCC(=O)CCC/C=C/c2cc(O)cc(O)c2C(=O)O1 | 3.2% [at 28.9 µM] (inactive) |  |
| CCOC(=O)N(C)N=O | 0.0148% (inactive) |  |
| Clc1cc2c(cc1Cl)Oc1cc(Cl)c(Cl)cc1O2 | -3.41% [at 0.278 µM] (inactive) |  |
| CC(C)(C)NC[C@H](O)c1ccc(O)cc1Cl | 2.73% (inactive) |  |
| O=C1C2CC=CCC2C(=O)N1SC(Cl)(Cl)Cl (stereo not given) |  | inactive and 12.1 µM (active) |
| CCOC(=O)COc1ccc(Cl)cc1Cl | -9.04% (inactive) |  |
